{
  "source": "PubChem BioAssay AID652257",
  "about": "(The Scripps Research Institute Molecular Screening Center, 2013)",
  "note": "Out of some 370,000 compounds screened, about 4,800 (1.3%) were called active.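 How the source made its calls: active means inhibition above about 21% made by adding two undisclosed values (limit read from the data); inactive means the rest.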 Only a selection was taken, and actives are over-represented in it overall.",
  "data": [
    {"target": "Protein arginine N-methyltransferase 1 (Homo sapiens) (UniProt Q99873)", "sequence (Q99873 whole entry, looked up)": "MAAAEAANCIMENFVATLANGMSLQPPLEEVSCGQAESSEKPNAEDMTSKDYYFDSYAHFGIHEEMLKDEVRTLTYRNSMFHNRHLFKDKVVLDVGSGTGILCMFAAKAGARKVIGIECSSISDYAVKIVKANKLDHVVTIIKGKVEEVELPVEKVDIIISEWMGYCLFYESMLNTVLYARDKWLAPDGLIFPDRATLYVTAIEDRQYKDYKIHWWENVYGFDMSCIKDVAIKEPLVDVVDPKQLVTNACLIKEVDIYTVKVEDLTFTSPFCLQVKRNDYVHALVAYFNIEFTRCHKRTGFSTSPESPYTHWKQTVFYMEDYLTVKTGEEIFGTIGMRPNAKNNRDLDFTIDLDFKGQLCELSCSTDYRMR", "experiment": "human PRMT1 activity-probe blockers – biochemical, fluorescence polarization, primary screen (AID 652257)", "conditions": "recombinant PRMT1, activity-based probe fluorescence polarization; at 2.79 µM; hits give high values", "values": [
      {"smiles": "C#CCCN([C@H](C(=O)OC)C(C)C)S(=O)(=O)c1ccc(F)cc1Br", "inhibition": "1.71% (inactive)"},
      {"smiles": "O=C(Nc1ccc(F)cc1)c1cccnc1N1CCOCC1", "inhibition": "0.36% (inactive)"},
      {"smiles": "CCc1cccc2c3c([nH]c12)C(CC)(CC(=O)O)OCC3", "note": "(stereo unspecified)", "inhibition": "1.16% (inactive)"},
      {"smiles": "Cc1cc(=O)[nH]c(=S)[nH]1", "inhibition": "107% (active)"},
      {"smiles": "CC(C)(C)c1ccc(C(=O)Nc2cc(Cl)c(Br)cc2C(=O)O)cc1", "inhibition": "-1.7% (inactive)"},
      {"smiles": "S=c1[nH]nc2c3c4c(sc3ncn12)CCCC4", "inhibition": "40.6% (active)"},
      {"smiles": "CCn1c(SCC(C)=O)nc2sc3c(c2c1=O)CCCC3", "inhibition": "-4.09% (inactive)"},
      {"smiles": "CC(C)OC(=O)c1sc2nc3c(cc2c1N)C(=O)CCC3", "inhibition": "0.71% (inactive)"},
      {"smiles": "O=S(=O)(NC1CC1)c1ccc2c3c(cccc13)CC2", "inhibition": "-2.46% (inactive)"},
      {"smiles": "CC(NC(=O)Nc1ccccc1)C(c1cccs1)N1CCN(c2ccccc2)CC1", "note": "(stereo unspecified)", "inhibition": "0.36% (inactive)"},
      {"smiles": "O=C1CC(N2CCN(c3ccc(F)cc3)CC2)C(=O)N1c1ccccc1", "note": "(stereo unspecified)", "inhibition": "21.5% (active)"},
      {"smiles": "Cc1ccccc1-c1nc(CS(=O)(=O)CC(=O)NC(C)c2ccccc2)c(C)o1", "note": "(stereo unspecified)", "inhibition": "-4.8% (inactive)"},
      {"smiles": "O=C(COC(=O)Cc1ccc(F)cc1)Nc1cc(S(=O)(=O)N2CCOCC2)ccc1N1CCCC1", "inhibition": "-0.54% (inactive)"},
      {"smiles": "COc1ccc2[nH]c(=O)c(CN(CC3CCCO3)C(=O)Nc3ccccc3)cc2c1", "note": "(stereo unspecified)", "inhibition": "-3.84% (inactive)"},
      {"smiles": "Cc1ccsc1-c1cc(C(=O)O)c2c(ccc3ccccc32)n1", "inhibition": "-0.02% (inactive)"},
      {"smiles": "COc1cccc(CNC(=O)CNS(=O)(=O)c2ccc3nc(C)sc3c2)c1OC", "inhibition": "-2.5% (inactive)"},
      {"smiles": "COc1ccc(C(=O)C(C)OC(=O)c2cccc(S(=O)(=O)Nc3c(C)n(C)n(-c4ccccc4)c3=O)c2)cc1", "note": "(stereo unspecified)", "inhibition": "-2.91% (inactive)"},
      {"smiles": "Cc1ccc2c(NC(=O)C3CC3)cccc2n1", "inhibition": "-1.46% (inactive)"},
      {"smiles": "C=C(C)C#CC(Cc1ccccc1)N(CC1CC1)/C(N)=N/C(=O)OCc1ccccc1", "note": "(stereo unspecified)", "inhibition": "-3.31% (inactive)"},
      {"smiles": "COc1ccc(C2CC(c3cccs3)=NN2c2nc(C)c(C(C)=O)s2)cc1OC", "note": "(stereo unspecified)", "inhibition": "0.1% (inactive)"},
      {"smiles": "CC1(C(=O)NCc2ccc3c(c2)OCO3)CCN1C(=O)Cc1cccs1", "note": "(stereo unspecified)", "inhibition": "0.09% (inactive)"},
      {"smiles": "COC[C@@H]1CCCN1c1ccc2c(c1)O[C@H](C)CCN(C1CC1)S2(=O)=O", "inhibition": "-6.48% (inactive)"},
      {"smiles": "COc1cccc(/C=C/C(=O)OCC(=O)N2CCCc3ccccc32)c1", "inhibition": "-0.48% (inactive)"},
      {"smiles": "CCN(CC)C(=O)C(C)N1c2cccc3cccc(c23)S1(=O)=O", "note": "(stereo unspecified)", "inhibition": "-0.89% (inactive)"},
      {"smiles": "CCOC(=O)N1CCN(C(=O)C[C@@H]2C(=O)N(CCc3ccc(Cl)cc3)C3=CCCC[C@]32C(=O)OCC)CC1", "inhibition": "0.68% (inactive)"},
      {"smiles": "C=CC1=C(C(=O)O)N2C(=O)[C@@H](NC(=O)/C(=N\\OCC(=O)O)c3csc(N)n3)[C@H]2SC1", "inhibition": "23.7% (active)"},
      {"smiles": "O=C(COC(=O)Cn1cnc2ccccc21)Nc1cccc2c1C(=O)c1ccccc1C2=O", "inhibition": "26.1% (active)"},
      {"smiles": "O=C(CSc1nc2ccccc2s1)NN=Cc1ccc(O)cc1O", "inhibition": "-0.64% (inactive)"},
      {"smiles": "CCOc1ccc(N(C)Cc2cc(=O)oc3ccc(OC)cc23)cc1", "inhibition": "-2.23% (inactive)"},
      {"smiles": "CC(C)CNc1cccc2c1S(=O)(=O)N(Cc1cn(Cc3ccccc3C(F)(F)F)nn1)Cc1ccccc1O2", "inhibition": "2.58% (inactive)"},
      {"smiles": "Oc1ccc(/C=C/c2c(F)cccc2F)c2cccnc12", "inhibition": "-1.47% (inactive)"},
      {"smiles": "CCOC(=O)N1CCN(C(c2ccnc3ccccc23)c2nnnn2-c2c(C)cccc2C)CC1", "note": "(stereo unspecified)", "inhibition": "-3.34% (inactive)"},
      {"smiles": "COc1cccc(CSc2nnc(-c3cccnc3)n2Cc2ccccc2)c1", "inhibition": "4.89% (inactive)"},
      {"smiles": "C1CC1Cc1noc(CN2CCN(CC3CC3)CC2)n1", "inhibition": "-0.03% (inactive)"},
      {"smiles": "c1ccc(CN2CCC(N=C3NN=C(c4ccc5c(c4)OCCO5)CS3)CC2)cc1", "inhibition": "27.6% (active)"},
      {"smiles": "Clc1cccc(-c2nc3nc4ccccc4nc3n2Cc2ccco2)c1", "inhibition": "34.2% (active)"},
      {"smiles": "CC(=O)Nc1cc(-c2ccccc2F)cn2c(-c3cccc(C(F)(F)F)c3)cnc12", "inhibition": "2.67% (inactive)"},
      {"smiles": "Cc1ccc(N)cc1CN1CCN(c2ncc(Cc3ccccc3)cn2)CC1", "inhibition": "-1.39% (inactive)"},
      {"smiles": "CSc1ncnc2c1ncn2CC(=O)C1CCC2C3CCC4=CC(=O)CCC4(C)C3CCC12C", "note": "(stereo unspecified)", "inhibition": "0.25% (inactive)"},
      {"smiles": "CC(=O)Oc1ccc(C(C)=O)c2c1OCCO2", "inhibition": "-0.56% (inactive)"},
      {"smiles": "Clc1cccc2c1C1CC2CCN1Cc1ccccc1", "note": "(stereo unspecified)", "inhibition": "-1.44% (inactive)"},
      {"smiles": "O=C(CN1CCN(c2ccc(O)cc2)CC1)Nc1ccc(-c2ccccc2)cc1", "inhibition": "21.2% (active)"},
      {"smiles": "O=C(c1ccc(Cl)s1)N(Cc1nnc(-c2ccccc2Cl)o1)C1CC1", "inhibition": "1.28% (inactive)"},
      {"smiles": "CC(=O)c1ccc(Cc2ncc(C(F)(F)F)cc2Cl)s1", "inhibition": "1.39% (inactive)"},
      {"smiles": "COc1cc2c(cc1OC)C(c1ccccc1Br)NC(=O)C2", "note": "(stereo unspecified)", "inhibition": "4.47% (inactive)"},
      {"smiles": "CCOc1cc(C2/C(=C(/O)c3ccc(S(=O)(=O)N4CCCCC4)cc3)C(=O)C(=O)N2CCOC)ccc1O", "note": "(stereo unspecified)", "inhibition": "28.9% (active)"},
      {"smiles": "O=C(CC1N=C2c3ccccc3N=C(SCc3ccccc3Cl)N2C1=O)NCc1ccco1", "note": "(stereo unspecified)", "inhibition": "26.2% (active)"},
      {"smiles": "CCCC[C@H](C(=O)N(CC)c1ccccc1)[C@@H](O)c1ccc2ccccc2c1", "inhibition": "1.04% (inactive)"},
      {"smiles": "Cc1ccccc1CN1C[C@@H]2C[C@@H](c3cn(C)nc3-c3ccccc3)N3CCC[C@@]23C1=O", "inhibition": "67.8% (active)"},
      {"smiles": "Cc1cc(=O)[nH]c2nnnn12", "inhibition": "-0.07% (inactive)"},
      {"smiles": "COc1ccccc1OCCC(=O)OCC(=O)NCc1ccccc1", "inhibition": "0.43% (inactive)"},
      {"smiles": "Cc1cc(NS(=O)(=O)c2ccc(NC(=O)CSc3nnc(-c4ccc(C(C)(C)C)cc4)n3Cc3ccco3)cc2)nc(C)n1", "inhibition": "3.17% (inactive)"},
      {"smiles": "Cc1cccc(-n2c(N)c(C(=O)N3CCN(C)CC3)sc2=S)c1", "inhibition": "78.2% (active)"},
      {"smiles": "CC[C@@H](CCC(=O)N(c1ccccc1)c1ccccc1)C1CC1", "inhibition": "-2.74% (inactive)"},
      {"smiles": "O=C(Nc1cc(F)cc(F)c1)OC1CCC12CCC(c1ccccc1)CC2", "note": "(stereo unspecified)", "inhibition": "-0.51% (inactive)"},
      {"smiles": "O=C(CCN1CCc2ccccc2C(O)(c2ccccc2)C1)c1ccc2c(c1)OCCO2", "note": "(stereo unspecified)", "inhibition": "51.5% (active)"},
      {"smiles": "CCC(=O)N(Cc1cc2ccccc2[nH]c1=O)c1ccc(OC)cc1", "inhibition": "1.11% (inactive)"},
      {"smiles": "Cc1ccc(S(=O)(=O)N2CCN(C)CC2)cc1C(=O)NC1CCCCC1", "inhibition": "3.5% (inactive)"},
      {"smiles": "CCCn1c(N)c(C(=O)CSc2nnc(-c3cccnc3)n2-c2ccc(C)cc2C)c(=O)[nH]c1=O", "inhibition": "-1.38% (inactive)"},
      {"smiles": "C[n+]1ccc(/C=C/c2c[nH]c3ccccc23)cc1", "inhibition": "4.53% (inactive)"},
      {"smiles": "COC(=O)c1ccccc1SC1CC(=O)N(c2cccc(C)c2)C1=O", "note": "(stereo unspecified)", "inhibition": "57.3% (active)"}
    ]}
  ]
}
